Compounds with a hit are over-represented: about 1.1% of the library has one in this group of screens.
PfHsp40 rescue – rescue of yeast from PfHsp40 toxicity, primary screen, S. cerevisiae, ATP luminescence; AID 504582, 2011; S. cerevisiae expressing PfHsp40, growth rescue; 340,000 tested, 0.68% active; growth rescue, % at 12.5 µM; in the data active = growth rescue above about 28%, passing the limit was not always enough;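 also: yeast W303a lacking pdr1 and pdr3 grown in galactose medium; growth measured after three days at 30 °C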
SARS 3CLpro inh-1 – SARS-CoV 3CLpro protease inhibitors, primary screen, biochemical, quenched FRET | Replicase polyprotein 1ab (Severe acute respiratory syndrome coronavirus), P0C6X7 | recombinant SARS-CoV 3CLpro, quenched FRET peptide cleavage | inhibition, % at 6 µM | 290,000 tested, 0.14% active; in the data active = inhibition above about 12%
Y pestis TopoI – Yersinia pestis topoisomerase I inhibitors, primary screen, biochemical, cleavage product accumulation, plate reader, single point; DNA topoisomerase I (Yersinia pestis CO92); Y. pestis Topo-I cleavage product accumulation; activity, % at 10 µM; 360,000 tested, 0.064% active; in the data active = activity above about 50%, passing the limit was not always enough
BJeLR viability – MLPCN primary cell-based screen for lethality selective to Ras in HRASV12 cells; BJeLR (HRASV12) viability, CellTiter-Glo ATP luminescence, 48 h; AID 1554, 2009; inhibition, % (no concentration beside the values); 300,000 tested, 0.17% active; in the data active = inhibition above about 50%
MazEF act – activators of E. coli MazEF toxin-antitoxin RNase, primary screen, biochemical, fluorescence, uHTS. FAM/BHQ RNA-DNA oligo cleavage fluorescence, 5 h. AID 504720, 2011. Endoribonuclease toxin MazF (Escherichia coli (strain K12)), P0AE70. 350,000 tested, 0.32% active. activation, % at 20 µM; in the data active = activation above about 50%
Target sequence (P0AE70 whole entry, looked up): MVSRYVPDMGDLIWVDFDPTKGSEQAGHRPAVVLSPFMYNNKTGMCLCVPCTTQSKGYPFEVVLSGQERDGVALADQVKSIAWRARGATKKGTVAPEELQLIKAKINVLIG
BioA inh – M. tuberculosis BioA enzyme inhibitors, primary screen, biochemical, plate reader, single point, HTS; purified M. tuberculosis BioA enzyme; 360,000 tested, 0.096% active; inhibition, % at 9.99 µM; in the data active = inhibition above about 40%
SARS 3CLpro inh-2 – confirmation of SARS coronavirus 3C-like protease inhibitors, retest, confirmation, biochemical | shares compounds with SARS 3CLpro inh-1 | QFRET protease activity assay, 3CLpro | inhibition, % at 6 µM | 380 tested, 36% active; in the data active = inhibition above about 13%
Numbers stand for hits; – = inactive; · = no result shown.

SMILES	PfHsp40 rescue	SARS 3CLpro inh-1	Y pestis TopoI	BJeLR viability	MazEF act	BioA inh	SARS 3CLpro inh-2
Cc1ccc2[nH]c(=O)c(CN(CCc3ccccc3)Cc3nnnn3CC3CCCO3)cc2c1 (stereo not drawn)	–	57	–	–	–	–	–
O=c1[nH]c(=O)n(-c2ccccc2F)c(O)c1/C=C1\C=Nc2ccccc21	–	29	–	–	–	·	38
COCC(=O)N1C[C@H](C)[C@@H](OC)CN(C)C(=O)c2cc(NS(C)(=O)=O)ccc2OC[C@@H]1C	·	·	·	·	·	–	·
Cc1ccc(S(=O)(=O)N(C)C[C@@H]2OCCCC[C@H](C)Oc3ccc(NC(=O)Nc4ccc(F)cc4)cc3C(=O)N([C@@H](C)CO)C[C@@H]2C)cc1	·	·	·	·	·	–	·
CC(=O)c1cc(-c2ccccc2)[nH]c1N1CCOCC1	–	46	–	–	–	–	–
CNc1ccc(Br)cc(C(=O)/C=C/c2ccc3c(c2)OCO3)c1=O	–	13	–	–	–	–	–
COc1ccc2c(c1)C(=O)C(=O)N2CC1COc2ccccc2O1 (stereo not drawn)	–	35	–	–	–	–	40
CC(C)(C)c1ccc(C(=O)Nc2ccc(S(=O)(=O)Nc3cnc4ccccc4n3)cc2)cc1	–	14	–	–	–	·	–
O=C(O)COc1ccc(Br)cc1C(c1c(C(=O)O)[nH]c2ccccc12)c1c(C(=O)O)[nH]c2ccccc12	–	13	–	–	–	–	16
CCCCOc1ccc(Nc2cc(Cl)ccc2C(=O)O)cn1	–	–	–	–	–	·	–
CC(=O)c1c(OC(=O)c2ccco2)c2ccccc2n1C	–	13	–	–	–	–	16
C/C=C/c1cnc2c(c1)C(=O)N([C@@H](C)CO)C[C@@H](C)[C@@H](CN(C)C(=O)C1CC1)O2	·	·	·	·	·	–	·
COc1ccc(CN2C[C@H](C)[C@@H](OC)CN(C)C(=O)c3ccc(NC(=O)c4nc5ccccc5s4)cc3OC[C@@H]2C)cc1	·	·	·	·	·	–	·
O=C(O)c1cccc(NS(=O)(=O)c2ccc(C3CCCCC3)cc2)c1	–	12	–	–	–	–	–
CCCCCc1c2c(cc(O)c1C(=O)O)OC(=O)c1c(cc(OC)cc1C(=O)CCCC)O2	–	15	–	–	–	–	–
CC(=O)N(C)C[C@@H]1Oc2ncc(C#CCC3CCCC3)cc2C(=O)N([C@@H](C)CO)C[C@H]1C	·	·	·	·	·	–	·
CC(=O)N1[C@@H]2c3ccc(-c4ccccc4F)c(=O)n3C[C@@H]2[C@@H](CO)[C@@H]1C(=O)NCC1CC1	·	·	·	·	·	–	·
Cc1ccccc1-c1noc(-c2ccc(Cl)cc2)n1	–	–	–	–	–	–	·
COc1ccc(CC(=O)NC(C)c2nnc(SCCOc3ccc(OC)cc3)n2C)cc1 (stereo not drawn)	–	18	–	–	–	–	–
C[C@H]1CN([C@@H](C)CO)C(=O)c2cc(NS(=O)(=O)c3ccccc3)ccc2O[C@H]1CN(C)Cc1ccccc1	·	·	·	·	·	–	·
N#CCC(=O)N/N=C/c1c(-c2ccccc2)n(-c2ccccc2)c2ccccc12	–	22	–	–	–	–	23
O=C(CCNC(=O)Cn1cnc2ccccc2c1=O)NCC1CCCO1 (stereo not drawn)	–	17	–	–	–	·	–
CSc1ccccc1NC(=O)COC(=O)c1ccccc1O	–	–	–	–	–	·	·
CC(C)C(=O)Nc1cccc(NC(=S)NC(=O)c2ccccc2Cl)c1	–	–	–	–	–	–	·
O=C(CCl)N(CCc1ccccc1)CCc1ccccc1	–	16	–	–	–	–	24
SMILES	PfHsp40 rescue	SARS 3CLpro inh-1	Y pestis TopoI	BJeLR viability	MazEF act	BioA inh	SARS 3CLpro inh-2
NC(=O)Nc1ccc(Nc2ccccc2)cc1	–	–	–	–	–	·	·
S=C(c1ccc(-c2ccccc2Cl)o1)N1CCCCC1	–	27	–	–	–	·	–
COc1cccc(/C=N/NC(=S)Nc2cccnc2)c1	–	16	–	–	–	–	18
Cc1ccc(C)c(NC(=O)CCC(=O)NNC(=O)C(c2ccccc2)c2ccccc2)c1	–	–	–	–	–	·	·
O=C(NCc1ccco1)C(c1ccco1)N(C(=O)Cn1nnc2ccccc21)c1ccc2c(c1)CCC2 (stereo not drawn)	–	15	–	–	–	–	26
COc1ccc(COc2ccc(C3C(S(=O)(=O)c4ccccc4)CON3C)cc2OC)cc1 (stereo not drawn)	–	14	–	–	–	–	–
C[C@@H]1CCCCO[C@@H](CN(C)C(=O)c2ccccc2)[C@@H](C)CN([C@@H](C)CO)C(=O)c2cc(NC(=O)CCC(F)(F)F)ccc2O1	·	·	·	·	·	–	·
O=C(Nc1ccccc1N1CCN(C(=O)c2ccc(Cl)cc2)CC1)c1cccc([N+](=O)[O-])c1	–	14	–	–	–	–	–
Cc1ccc(NC(=O)CCC(=O)NNC(=O)C(c2ccccc2)c2ccccc2)c(C)c1	–	14	–	–	–	–	–
C[C@@H]1CN([C@@H](C)CO)C(=O)c2cccc(NC(=O)Nc3ccccc3)c2O[C@H]1CN(C)C(=O)Nc1ccc2c(c1)OCO2	·	·	·	·	·	–	·
NNC(=O)CN1C(CN2CCOCC2)=Nc2ccc(Br)cc2C1c1ccccc1 (stereo not drawn)	–	21	–	–	–	·	–
C[C@@H]1CN([C@@H](C)CO)C(=O)c2cc(NS(=O)(=O)c3cccs3)ccc2O[C@@H]1CN(C)Cc1ccncc1	·	·	·	·	·	–	·
CO[C@H]1CN(C)C(=O)c2ccc(NC(=O)C3CC3)cc2OC[C@@H](C)N(CC2CCOCC2)C[C@@H]1C	·	·	·	·	·	–	·
CN1CCN(C(=O)C[C@H]2C[C@@H]3c4cc(NC(=O)C5CCOCC5)ccc4O[C@@H]3[C@H](CO)O2)CC1	·	·	·	·	·	–	·
C[C@@H]1CCCCO[C@@H](CN(C)C)[C@H](C)CN([C@H](C)CO)C(=O)c2cc(NS(=O)(=O)c3ccc(F)cc3)ccc2O1	·	·	·	·	·	–	·
CCOc1ccc2c(c1)C(=O)C(=O)N2CC1COc2ccccc2O1 (stereo not drawn)	–	58	–	–	–	–	60
CC(=O)NC1C(=O)N(CCN2CCOCC2)c2ccc(Br)cc21 (stereo not drawn)	–	14	–	–	–	–	47

High-throughput results (PubChem BioAssay)
